Where a name gives a salt, the structure may show the parent alone. ± gives the standard deviation or the standard deviation of the averaged measurements.
Tests used:
Conditions in all cases: 25 µM; exposure: 24-48 hpf
[1] = tested on: Danio rerio Tg(wt1b:EGFP) embryo, pronephros; test: glomerular separation, fold change vs DMSO control; higher = glomeruli further apart (abnormal)
How it was run: (§1)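 From 24 to 48 hpf, at 28.5°C, dechorionated Tg(wt1b:EGFP) zebrafish embryos sat in HEPES-buffered E3 with 0.003% PTU carrying 25 μM compound and 0.5% DMSO. Their pronephroi were imaged dorsally in 96-well plates filled with agarose, using 470 nm light and 10 z-slices. A Fiji macro measured distances and angles between 16 reference points that were set manually on maximum projections, and any value more than 2 SD from its feature mean was excluded. Features are expressed as fold change relative to the mean of DMSO-treated embryos imaged on the same day.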

[2] = tested on: Danio rerio Tg(wt1b:EGFP) embryo, pronephros; test: glomerular width (mean of left and right), fold change vs DMSO control; higher = wider glomerulus
How it was run: as §1

[3] = tested on: Danio rerio Tg(wt1b:EGFP) embryo, pronephros; test: fraction of imaged embryos annotated as normal kidney; higher = less nephrotoxic; extreme values may be limits of the assay
How it was run: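 Zebrafish embryos carrying Tg(wt1b:EGFP) were dechorionated and exposed to 25 μM compound (0.5% DMSO) between 24 and 48 hpf at 28.5°C. Their pronephroi were imaged by widefield fluorescence, and each embryo was classed by hand from maximum projections. The measure is the fraction of embryos per treatment falling in the normal-kidney category.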

[4] = tested on: Danio rerio Tg(wt1b:EGFP) embryo, pronephros; test: pronephric angle neck segment to proximal convoluted tubule (mean of left and right), fold change vs DMSO control; higher = larger pronephric angle
How it was run: as §1

| SMILES | glomerular separation [1] | glomerular width [2] | fraction of imaged embryos annotated as normal kidney [3] | pronephric angle neck segment [4] |
| --- | --- | --- | --- | --- |
| CC(=O)OCC(=O)[C@@]1(O)[C@H](C)C[C@H]2[C@@H]3CCC4=CC(=O)C=C[C@]4(C)[C@@]3(F)[C@@H](O)C[C@@]21C [Dexamethasone acetate] | 1 ± 0.25 | 1.252 ± 0.0072 | 1 | 1.02 ± 0.034 |
| COc1ccccc1N1CCN(CC(O)COc2cccc3ccccc23)CC1 (stereo not given) [Naftopidil dihydrochloride] | 0.922 ± 0.42 | 0.983 ± 0.024 | 0.833 | 0.966 ± 0.034 |
| CCOC(=O)Nc1ccc2c(c1)N(C(=O)CCN1CCOCC1)c1ccccc1S2 [Moricizine hydrochloride] | 0.635 ± 0.18 | 1.04 ± 0.013 | 0.833 | 0.993 ± 0.055 |
| CC(=O)N[C@@H](CS)C(=O)O [Acetylcysteine] | 0.784 ± 0.26 | 1.035 ± 0.0055 | 0.917 | 1.0017 ± 0.00093 |
| CC(C(=O)O)c1ccc(-c2ccccc2)c(F)c1 (stereo not given) [Flurbiprofen] | 5.61 ± 1.3 | 0.48 ± 0.02 | 0 | 1.96 ± 0.059 |
| OCCN(CCO)c1nc(N2CCCCC2)c2nc(N(CCO)CCO)nc(N3CCCCC3)c2n1 [Dipyridamole] | 0.687 ± 0.13 | 0.982 ± 0.046 | 0.8 | 1.017 ± 0.0071 |
| CO/N=C(\C(=O)N[C@@H]1C(=O)N2C(C(=O)O)=C(COC(C)=O)CS[C@H]12)c1csc(N)n1 [Cefotaxime sodium salt] | 0.857 ± 0.26 | 0.957 ± 0.011 | 0.909 | 0.982 ± 0.017 |
| CN1CCN(CCCN2c3ccccc3Sc3ccc(Cl)cc32)CC1 [Prochlorperazine dimaleate] | 1.05 ± 0.37 | 1.01 ± 0.033 | 0.833 | 1.02 ± 0.027 |
| Cc1c(Cl)cccc1Nc1ncccc1C(=O)O [Clonixin Lysinate] | 4.04 ± 1.5 | 0.545 ± 0.048 | 0 | 1.81 ± 0.068 |
| CC[N+](C)(C)c1cccc(O)c1 [Edrophonium chloride] | 1.26 ± 0.22 | 1.03 ± 0.026 | 0.833 | 0.876 ± 0.05 |
| COc1ccc(-c2cc(=O)c3c(O)cc(O[C@@H]4O[C@H](CO[C@@H]5O[C@@H](C)[C@H](O)[C@@H](O)[C@H]5O)[C@@H](O)[C@H](O)[C@H]4O)cc3o2)cc1O [Diosmin] | 1.06 ± 0.42 | 0.996 ± 0.011 | 0.727 | 0.974 ± 0.032 |
| CC(=O)Nc1c(I)c(C(=O)N[C@H]2C(O)O[C@H](CO)[C@@H](O)[C@@H]2O)c(I)c(N(C)C(C)=O)c1I (stereo not given in full) [Metrizamide] | 0.874 ± 0.3 | 1.11 ± 0.1 | 0.833 | 0.988 ± 0.025 |
| CC(=O)Nc1ccc(CC(=O)O)cc1 [Actarit] | 1.05 ± 0.28 | 1.116 ± 0.0018 | 0.667 | 0.998 ± 0.049 |
| Cc1ccc(-c2ncc(Cl)cc2-c2ccc(S(C)(=O)=O)cc2)cn1 [Etoricoxib] | 0.967 ± 0.19 | 1.023 ± 0.0032 | 0.833 | 1.04 ± 0.042 |
| COc1cc(OC)c(C(=O)CCCN2CCCC2)c(OC)c1 [Buflomedil hydrochloride] | 1.14 ± 0.33 | 1.08 ± 0.06 | 0.917 | 1.01 ± 0.053 |
| C[C@@H](O[C@H]1OCCN(Cc2n[nH]c(=O)[nH]2)[C@H]1c1ccc(F)cc1)c1cc(C(F)(F)F)cc(C(F)(F)F)c1 [Aprepitant] | 0.995 ± 0.34 | 1.09 ± 0.076 | 0.667 | 1.05 ± 0.059 |
| NC(=O)c1cnccn1 [Pyrazinamide] | 0.862 ± 0.21 | 1.04 ± 0.034 | 0.667 | 0.9361 ± 0.0033 |
| c1ccc2[nH]c(-c3cscn3)nc2c1 [Tiabendazole] | 1.4 ± 0.65 | 1.01 ± 0.12 | 0.667 | 1.04 ± 0.02 |

| SMILES | glomerular separation [1] | glomerular width [2] | fraction of imaged embryos annotated as normal kidney [3] | pronephric angle neck segment [4] |
| --- | --- | --- | --- | --- |
| Cc1c(O)c(=O)n(-c2ccccc2)n1C [Antipyrine, 4-hydroxy] | 1.2 ± 0.38 | 0.951 ± 0.064 | 0.583 | 1.03 ± 0.028 |
| C=CC1=C(C(=O)O)N2C(=O)[C@@H](NC(=O)/C(=N\OCC(=O)O)c3csc(N)n3)[C@H]2SC1 [Cefixime] | 1.32 ± 0.59 | 1 ± 0.014 | 0.75 | 1.07 ± 0.1 |
| NS(=O)(=O)c1cc2c(cc1Cl)NC(CC1CCCC1)NS2(=O)=O (stereo not given) [Cyclopenthiazide] | 0.818 ± 0.23 | 0.935 ± 0.03 | 1 | 1 ± 0.012 |
| Clc1ccc(Nc2nnc(Cc3ccncc3)c3ccccc23)cc1 [Vatalanib] | 1.37 ± 0.99 | 0.886 ± 0.039 | 0.833 | 1.02 ± 0.046 |
| Cn1nnc2c(C(N)=O)ncn2c1=O [Temozolomide] | 0.665 ± 0.25 | 1 ± 0.046 | 0.917 | 0.9479 ± 0.0066 |
| CN(C)CCOC(=O)COc1ccc(Cl)cc1 [Meclofenoxate hydrochloride] | 1.19 ± 0.36 | 1.02 ± 0.049 | 0.667 | 1.05 ± 0.057 |
| O=C1c2cccc3c2[C@H](CCC3)CN1[C@@H]1CN2CCC1CC2 [Palonosetron hydrochloride] | 1.08 ± 0.37 | 0.975 ± 0.023 | 0.667 | 1 ± 0.038 |
| CCC(NC(C)C)C(O)c1ccc(O)c(O)c1 (stereo not given) [Isoetharine mesylate salt] | 1.01 ± 0.56 | 1.074 ± 0.0074 | 0.75 | 1.01 ± 0.032 |
| CC[C@H](c1ccc(O)cc1)[C@@H](CC)c1ccc(O)cc1 [Hexestrol] | 1.04 ± 0.38 | 0.94 ± 0.029 | 0.25 | 1.22 ± 0.08 |
| CC(N/C(=N\C#N)Nc1ccncc1)C(C)(C)C (stereo not given) [Pinacidil] | 0.881 ± 0.21 | 1.05 ± 0.1 | 0.727 | 1.01 ± 0.036 |
| Cc1c(N(C)C)c(=O)n(-c2ccccc2)n1C [Amidopyrine] | 0.645 ± 0.17 | 1 ± 0.0092 | 0.917 | 1.01 ± 0.033 |
| OCCN1CCN(CCCN2c3ccccc3C=Cc3ccccc32)CC1 [Opipramol dihydrochloride] | 0.662 ± 0.23 | 1.1 ± 0.043 | 0.75 | 1.02 ± 0.076 |
| CN[C@@H]1[C@@H](O[C@H]2O[C@H](CO)[C@@H](N)[C@H](O)[C@H]2O)OC2C[C@@H](N)[C@@H](O[C@H]3[C@H](O)[C@@H](O)[C@H](N)C[C@@H]3N)OC2[C@@H]1O (stereo not given in full) [Apramycin] | 1.1 ± 0.44 | 0.977 ± 0.021 | 0.75 | 0.9506 ± 0.0069 |
| O=c1cc(-c2ccc(O)c(O)c2)oc2cc(O)cc(O)c12 [Luteolin] | 0.869 ± 0.36 | 0.9662 ± 0.004 | 0.917 | 0.999 ± 0.006 |
| CCC1NC(=O)c2cc(S(N)(=O)=O)c(Cl)cc2N1 (stereo not given) [Quinethazone] | 0.951 ± 0.37 | 1.05 ± 0.063 | 0.909 | 1.04 ± 0.027 |
| Nc1ncn(C2OC(CO)C(O)C2O)c(=O)n1 (stereo not given) [Azacytidine-5] | 0.981 ± 0.4 | 0.979 ± 0.017 | 1 | 1.02 ± 0.031 |
| c1ccc(CN(CC2=NCCN2)c2ccccc2)cc1 [Antazoline hydrochloride] | 1.08 ± 0.41 | 1.04 ± 0.016 | 0.833 | 0.9446 ± 0.00065 |
